Values joined by “and” are separate entries in the source; they are usually repeats but may differ in a detail not shown here. Equal values may be shown once. For part of these data: Results with a measured potency or affinity are listed apart.
Legend:
Set-up in all cases: scale not given: direction of the effect not stated beside the values
[1] = target: Protein translocase subunit SecA (Escherichia coli (strain K12)) (UniProt P10408); assay: Assay to Identify E. coli SecA ATPase Inhibitors; assay type: functional; details: 30 µM
[2] = target: T1, Ubiquitin-activating enzyme e1, putative (Leishmania donovani (strain BPK282A1)) (UniProt E9BSI1); assay: Leishmania donovani Ubiquitin Activating Enzyme (LdE1); assay type: functional; details: 30 µM
T1 sequence (whole entry): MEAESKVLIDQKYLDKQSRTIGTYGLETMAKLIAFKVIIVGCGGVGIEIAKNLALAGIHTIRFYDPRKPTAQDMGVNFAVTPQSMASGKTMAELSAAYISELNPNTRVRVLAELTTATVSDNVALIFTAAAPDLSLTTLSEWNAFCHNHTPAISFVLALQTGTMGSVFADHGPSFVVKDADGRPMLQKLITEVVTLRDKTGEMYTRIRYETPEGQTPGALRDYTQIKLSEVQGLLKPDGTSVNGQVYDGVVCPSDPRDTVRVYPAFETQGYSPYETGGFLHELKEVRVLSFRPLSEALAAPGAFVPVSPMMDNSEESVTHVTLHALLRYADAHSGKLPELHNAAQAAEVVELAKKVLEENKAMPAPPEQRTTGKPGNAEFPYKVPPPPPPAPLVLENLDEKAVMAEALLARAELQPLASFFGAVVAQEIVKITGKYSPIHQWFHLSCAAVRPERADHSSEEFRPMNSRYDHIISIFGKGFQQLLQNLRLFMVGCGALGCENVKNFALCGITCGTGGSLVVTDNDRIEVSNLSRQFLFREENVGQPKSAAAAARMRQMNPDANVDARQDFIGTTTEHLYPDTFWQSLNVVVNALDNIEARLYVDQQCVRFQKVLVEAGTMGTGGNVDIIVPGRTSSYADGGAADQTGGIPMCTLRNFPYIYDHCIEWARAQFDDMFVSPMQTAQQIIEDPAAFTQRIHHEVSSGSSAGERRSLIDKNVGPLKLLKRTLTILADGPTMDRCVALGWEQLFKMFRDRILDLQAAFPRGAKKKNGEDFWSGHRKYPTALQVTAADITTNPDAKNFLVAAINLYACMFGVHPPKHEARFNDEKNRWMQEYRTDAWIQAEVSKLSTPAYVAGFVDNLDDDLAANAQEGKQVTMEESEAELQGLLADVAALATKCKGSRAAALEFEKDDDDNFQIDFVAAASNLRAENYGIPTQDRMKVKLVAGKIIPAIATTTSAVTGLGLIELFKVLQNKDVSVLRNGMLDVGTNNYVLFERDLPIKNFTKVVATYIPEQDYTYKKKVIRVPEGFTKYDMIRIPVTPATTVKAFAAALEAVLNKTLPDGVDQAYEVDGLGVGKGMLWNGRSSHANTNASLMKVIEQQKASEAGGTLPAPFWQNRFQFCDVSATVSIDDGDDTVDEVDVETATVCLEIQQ

[3] = target: AMP-activated protein kinase, AMPK (Homo sapiens) (UniProt P54646+O43741+P54619+Q9UGJ0+Q9Y478+Q13131+Q9UGI9); assay: AMP-dependent Kinase enzyme assay. An in vitro enzyme assay that detects ADP turnover that is directly proportional to AMPK activity. This uses naive AMPK that is activated during the assay with MK-8722; assay type: functional; details: 30 µM
[4] = target: Sialic acid-binding Ig-like lectin 9 (Homo sapiens) (UniProt Q9Y336); assay: Hs-Siglec9 ALPHAscreen SOP 20170721; details: 10 µM
[5] = system: Trypanosoma cruzi; assay: Trypanosoma cruzi phosphomannomutase and mannose-1-phosphate guanylyltransferase assay; assay type: functional; details: 10 µM
[6] = target: T2, Arginase-2, mitochondrial (Homo sapiens) (UniProt P78540); assay: in vitro enzyme assay to detect the production of urea directly proportional to the activity of Arginase II; assay type: functional; details: 33.3 µM; further: in the data most compounds retested in dose-response had high values
T2 sequence (whole entry): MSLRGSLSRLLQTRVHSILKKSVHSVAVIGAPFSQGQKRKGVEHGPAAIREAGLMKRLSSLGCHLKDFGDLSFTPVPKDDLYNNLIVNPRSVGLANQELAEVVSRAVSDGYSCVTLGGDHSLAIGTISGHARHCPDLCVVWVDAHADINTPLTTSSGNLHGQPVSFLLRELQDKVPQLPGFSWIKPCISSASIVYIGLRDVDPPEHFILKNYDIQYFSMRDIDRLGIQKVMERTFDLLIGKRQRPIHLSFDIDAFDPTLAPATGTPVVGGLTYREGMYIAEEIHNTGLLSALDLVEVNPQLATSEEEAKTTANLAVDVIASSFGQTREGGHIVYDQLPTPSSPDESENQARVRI

[7] = target: T3, Proteasome subunit beta (Trypanosoma cruzi) (UniProt O96673); assay: Trypanosoma cruzi proteasome chymotrypsin-like activity (TcProtChymo) assay.; further: in the data most compounds retested in dose-response had high values; assay type: functional; details: 9.37 µM
T3 sequence (whole entry): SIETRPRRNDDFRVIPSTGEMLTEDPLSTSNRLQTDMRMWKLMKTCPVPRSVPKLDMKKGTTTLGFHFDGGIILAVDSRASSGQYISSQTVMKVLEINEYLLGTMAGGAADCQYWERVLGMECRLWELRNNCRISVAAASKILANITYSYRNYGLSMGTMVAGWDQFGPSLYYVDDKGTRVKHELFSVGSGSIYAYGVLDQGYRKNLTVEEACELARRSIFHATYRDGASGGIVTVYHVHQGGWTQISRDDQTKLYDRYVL

[8] = species: Homo sapiens; assay: To identify inhibition of the IFN signalling (Jak-Stat) pathway via expression of an eGFP reporter gene under the control of an IFN-stimulated response element (ISRE) containing MxA promoter.; assay type: functional; details: 30 µM
[9] = target: T4, Tyrosyl-tRNA synthetase, putative (Trypanosoma cruzi (strain CL Brener)) (UniProt Q4DSP6); assay: Trypanosoma cruzi tyrosyl tRNA synthetase (TcYRS) _High Tyrosine SOP; assay type: functional; details: 30 µM; further: in the data most compounds retested in dose-response had high values
T4 sequence (whole entry): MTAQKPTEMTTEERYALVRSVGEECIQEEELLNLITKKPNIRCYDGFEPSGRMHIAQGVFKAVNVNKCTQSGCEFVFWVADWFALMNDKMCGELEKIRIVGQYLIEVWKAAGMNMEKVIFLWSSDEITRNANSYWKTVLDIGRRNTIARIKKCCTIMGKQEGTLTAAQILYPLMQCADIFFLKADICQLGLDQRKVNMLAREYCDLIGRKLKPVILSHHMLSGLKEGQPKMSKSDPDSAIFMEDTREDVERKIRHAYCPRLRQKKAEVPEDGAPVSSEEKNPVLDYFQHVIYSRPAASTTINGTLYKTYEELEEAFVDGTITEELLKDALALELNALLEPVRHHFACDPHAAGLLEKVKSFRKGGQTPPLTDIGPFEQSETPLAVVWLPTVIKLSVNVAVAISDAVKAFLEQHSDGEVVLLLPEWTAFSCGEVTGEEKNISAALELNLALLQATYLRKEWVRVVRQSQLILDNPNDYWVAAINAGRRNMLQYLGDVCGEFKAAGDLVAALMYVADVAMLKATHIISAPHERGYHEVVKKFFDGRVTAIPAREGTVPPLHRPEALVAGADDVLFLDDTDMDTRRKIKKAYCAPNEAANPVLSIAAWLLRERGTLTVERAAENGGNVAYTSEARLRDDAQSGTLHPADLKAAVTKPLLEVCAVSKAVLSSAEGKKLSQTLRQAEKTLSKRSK

[10] = target: T4, Tyrosyl-tRNA synthetase, putative (Trypanosoma cruzi (strain CL Brener)); assay: Trypanosoma cruzi tyrosyl tRNA synthetase (TcYRS) SOP; assay type: functional; details: 30 µM
[11] = target: Chromo domain-containing protein 1 (Saccharomyces cerevisiae (strain ATCC 204508 / S288c) (Baker's yeast)) (UniProt P32657); assay: ScCHD-1 Enzyme Inhibition Assay; assay type: functional; details: 30 µM; further: in the data most compounds retested in dose-response had high values
[12] = system: N/A; assay: Trypanosoma cruzi proteasome luciferase counter-screen; assay type: functional; details: 9.37 µM

Chain of Sialic acid-binding Ig-like lectin 9 (Homo sapiens) (Q9Y336 whole entry): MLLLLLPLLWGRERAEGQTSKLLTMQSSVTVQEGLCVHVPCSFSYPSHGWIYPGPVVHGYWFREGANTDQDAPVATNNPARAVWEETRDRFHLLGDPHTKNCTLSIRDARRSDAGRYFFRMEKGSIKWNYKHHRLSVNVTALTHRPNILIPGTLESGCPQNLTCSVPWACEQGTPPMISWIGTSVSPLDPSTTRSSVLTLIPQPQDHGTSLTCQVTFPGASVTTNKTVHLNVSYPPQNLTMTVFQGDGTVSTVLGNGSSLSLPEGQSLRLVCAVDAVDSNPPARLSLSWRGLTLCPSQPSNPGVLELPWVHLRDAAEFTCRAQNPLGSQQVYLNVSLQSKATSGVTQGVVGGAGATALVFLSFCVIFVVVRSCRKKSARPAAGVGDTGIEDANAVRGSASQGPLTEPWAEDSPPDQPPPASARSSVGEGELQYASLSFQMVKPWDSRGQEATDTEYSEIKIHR
Chain of Chromo domain-containing protein 1 (Saccharomyces cerevisiae (strain ATCC 204508 / S288c) (Baker's yeast)) (P32657 whole entry, the tested form may be a part): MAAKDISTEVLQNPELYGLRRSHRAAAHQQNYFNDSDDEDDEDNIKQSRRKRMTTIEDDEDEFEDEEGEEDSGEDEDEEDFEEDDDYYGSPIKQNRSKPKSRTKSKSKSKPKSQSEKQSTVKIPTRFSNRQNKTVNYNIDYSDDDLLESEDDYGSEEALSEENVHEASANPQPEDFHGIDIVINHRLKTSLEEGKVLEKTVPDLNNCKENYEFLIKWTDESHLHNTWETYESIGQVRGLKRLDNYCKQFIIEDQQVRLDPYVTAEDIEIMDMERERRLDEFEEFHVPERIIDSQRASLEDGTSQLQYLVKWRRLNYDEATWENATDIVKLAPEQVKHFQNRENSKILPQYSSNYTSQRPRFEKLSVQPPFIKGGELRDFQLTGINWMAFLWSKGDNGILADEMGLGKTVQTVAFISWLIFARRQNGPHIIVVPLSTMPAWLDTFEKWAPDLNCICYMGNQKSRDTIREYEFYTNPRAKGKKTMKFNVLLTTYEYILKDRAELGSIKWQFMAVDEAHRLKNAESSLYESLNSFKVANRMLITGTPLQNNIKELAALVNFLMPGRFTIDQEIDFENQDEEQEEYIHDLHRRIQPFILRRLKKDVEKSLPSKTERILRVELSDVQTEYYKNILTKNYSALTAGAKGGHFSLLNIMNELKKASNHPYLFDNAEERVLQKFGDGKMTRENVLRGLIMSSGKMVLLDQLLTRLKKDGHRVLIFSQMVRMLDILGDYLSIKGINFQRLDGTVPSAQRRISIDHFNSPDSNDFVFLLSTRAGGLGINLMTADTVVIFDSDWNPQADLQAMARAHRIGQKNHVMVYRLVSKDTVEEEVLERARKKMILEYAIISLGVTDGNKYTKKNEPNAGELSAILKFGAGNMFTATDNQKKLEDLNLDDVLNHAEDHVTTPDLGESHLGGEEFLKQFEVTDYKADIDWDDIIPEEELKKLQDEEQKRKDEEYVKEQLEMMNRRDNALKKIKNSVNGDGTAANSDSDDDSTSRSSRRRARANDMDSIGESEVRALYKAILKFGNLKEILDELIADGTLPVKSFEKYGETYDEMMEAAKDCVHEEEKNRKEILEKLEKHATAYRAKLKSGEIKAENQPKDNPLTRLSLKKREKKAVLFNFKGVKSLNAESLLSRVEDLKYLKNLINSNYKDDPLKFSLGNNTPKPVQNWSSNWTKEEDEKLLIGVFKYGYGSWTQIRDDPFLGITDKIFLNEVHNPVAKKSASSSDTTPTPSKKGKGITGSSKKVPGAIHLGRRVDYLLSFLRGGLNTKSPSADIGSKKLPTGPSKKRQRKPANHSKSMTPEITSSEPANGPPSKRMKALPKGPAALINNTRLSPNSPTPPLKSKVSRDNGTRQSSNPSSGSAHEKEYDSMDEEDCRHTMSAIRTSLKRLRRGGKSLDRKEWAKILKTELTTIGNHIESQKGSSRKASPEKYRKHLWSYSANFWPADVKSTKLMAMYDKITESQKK
Chain of Protein translocase subunit SecA (Escherichia coli (strain K12)) (P10408 whole entry): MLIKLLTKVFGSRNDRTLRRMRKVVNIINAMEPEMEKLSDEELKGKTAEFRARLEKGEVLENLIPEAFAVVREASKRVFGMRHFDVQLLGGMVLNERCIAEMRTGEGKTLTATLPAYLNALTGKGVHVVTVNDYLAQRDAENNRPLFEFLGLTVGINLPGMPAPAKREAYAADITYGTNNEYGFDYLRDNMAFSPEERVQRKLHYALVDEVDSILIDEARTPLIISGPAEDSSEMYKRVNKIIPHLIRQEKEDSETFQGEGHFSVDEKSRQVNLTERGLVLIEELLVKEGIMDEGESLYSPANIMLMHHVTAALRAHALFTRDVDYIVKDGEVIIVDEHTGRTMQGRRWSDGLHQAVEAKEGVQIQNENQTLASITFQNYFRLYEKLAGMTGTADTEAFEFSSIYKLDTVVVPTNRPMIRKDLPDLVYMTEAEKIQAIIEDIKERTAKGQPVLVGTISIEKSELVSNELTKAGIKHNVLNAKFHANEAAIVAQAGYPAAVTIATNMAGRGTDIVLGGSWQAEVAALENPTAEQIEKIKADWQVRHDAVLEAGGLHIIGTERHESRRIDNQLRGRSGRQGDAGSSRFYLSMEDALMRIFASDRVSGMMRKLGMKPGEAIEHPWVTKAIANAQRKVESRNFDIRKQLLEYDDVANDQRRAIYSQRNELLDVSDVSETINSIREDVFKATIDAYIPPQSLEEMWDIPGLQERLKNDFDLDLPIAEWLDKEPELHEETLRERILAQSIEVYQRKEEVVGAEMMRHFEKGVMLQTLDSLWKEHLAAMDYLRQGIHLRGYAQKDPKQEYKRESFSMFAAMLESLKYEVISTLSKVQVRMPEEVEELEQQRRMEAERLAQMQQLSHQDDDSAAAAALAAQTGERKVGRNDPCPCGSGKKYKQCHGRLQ

SMILES | Percent Effect [1] | Percent Effect [2] | Percent Effect [3] | Percent Effect [4] | Percent Effect [5] | Percent Effect [6] | Percent Effect [7] | Percent Effect [8] | Percent Effect [9] | Percent Effect [10] | Percent Effect [11] | Percent Effect [12]
CN1CCCN(C[C@@H]2CN(C(=O)CCC3CCCC3)C[C@@H]2CO)CC1 | -5.09% | 7.79% | 1.31% | 18.7% | 4.62% | -8.28% | 3.66% | -0.683% | 6.45% | 11.1% | -3.02% | –
CC(C)c1csc(C2CCCN(C(=O)c3ncccn3)C2)n1 (configuration not stated) | -4.12% | -2.7% | 4.03% | -10.4% | -4.99% | -0.744% | 3.69% | 7.7% | -3.23% | -3.7% | -2.9% | –
CN(CCc1ccccc1)Cc1cc(C(=O)N2CCCC2(C)C)no1 | 8.96% | 13.7% | -8.24% | 6.18% | -2.38% | -17.6% | 11% | 33.7% | 8.33% | 11.1% | -0.0446% | –
Cc1cc(C)n(CC2CCCCN2CC(=O)Nc2nncs2)n1 (configuration not stated) | -3.75% | 8% | -5.11% | 15% | 7.69% | 14.6% | 0.349% | 13.2% | 6.01% | 16.1% | -8.51% | –
Cc1noc([C@H]2C[C@H]3OCC[C@H]3N(Cc3ccc4c(c3)OCO4)C2)n1 | -1.12% | 13.5% | 5.01% | -6.24% | -0.88% | 6.05% | 11.4% and 30.6% and 12.5% | -2.22% | 5.41% | 17.9% | -3.92% | 7.96% and 8.15%
Cc1ccc(CN2CC[C@H]3OCC[C@@H](C(=O)NC4CC4)[C@@H]3C2)o1 | -6.72% | 5.41% | -20.2% | -9.85% | -4.01% | 1.59% | 7.75% | 11.3% | -1.08% | -2.56% | -0.126% | –
CN(CCN1CCCCC1)C(=O)c1cc(CN2CCOCC2)on1 | -2.82% | 8.22% | -18.2% | -4.57% | 2.74% | 1.82% | 21.8% | -8.25% | 7.53% | 20% | -3.28% | –
CCCNC(=O)Cn1nc(C(C)C)c2cnn(C(C)(C)C)c2c1=O | -3.37% | 5.48% | -13.9% | 4.27% | -0.392% | 2.27% | 16.1% | 5.42% | 8.6% | 15% | -5.95% | –
CN(Cc1ccsc1)C(=O)CS(=O)(=O)Cc1ccc(Cl)c(Cl)c1 | -1.27% | -5.2% | 10.5% | -5.21% | 7.15% | 0.21% | 15.6% | 7.44% | -13.3% | 0% | -13.1% | –
O=S(=O)(Cc1ccccc1)NCc1ccco1 | -2.2% | -1.39% | 13.3% | 0.175% | 0.68% | 0% | -1.4% | 6.12% | 3.16% | 2.56% | 0.387% | –
CC(C)CN1Cc2c(C(=O)N(C)C)ncn2-c2ccccc2S1(=O)=O | -3.52% | 5.41% | -2.12% | -3.11% | -2.83% | 0.319% | 11.6% | -4.16% | 3.24% | 15.4% | 0.625% | –
Cc1cc(C(=O)N2CCc3nnc(N)cc3C2)c(C)n1-c1cccnc1 | -9.46% | -46.8% | -58.5% | 7.86% | 0.923% | -2.37% | 33.5% and 37.5% and 48.3% | 12.2% | 9.38% | 10.1% | -5.27% | 14.7% and 15.2%
Cc1cnn(CC2CN(Cc3nnc(C4CC4)o3)CCO2)c1 (configuration not stated) | -7.99% | 5.41% | 87.3% | 7.35% | -4.18% | -4.99% | -1.26% | 8.17% | 1.98% | 3.66% | 7.2% | –
CCCC(NC(=O)c1cc(C)n(C2CC2)c1C)c1nnn[nH]1 (configuration not stated) | -6.85% | 8% | -2.47% | 18.2% | 6.13% | 11.5% | 41.1% and 40.1% and 33.4% | 14.1% | 8.2% | 11.1% | -4.79% | 13.1% and 10.6%
CC(NC(=O)NCCCn1ccnc1)c1ccc2c(c1)CCC(=O)N2 (configuration not stated) | -5.85% | 22.8% | 0.7% | -8% | 8.4% | -2.66% | 13% | 10.8% | 5.42% | 24.1% | -6.95% | –
CN(c1cccnn1)C1CCN(C(=O)c2ccc3c(c2)COC3)CC1 | -7.72% | -44.2% | 15.1% | 5.38% | 0.187% | 2.85% | 5.41% | 9.98% | 6.8% | 12.2% | -5.25% | –
COc1ccc(OC)c(NC(=O)c2nc3ccccc3n(C)c2=O)c1 | 1.79% | -15.6% | 3.42% | -2.14% | 0.888% | 3.23% | 9.22% | 3.54% | 1.06% | 14.1% | -7.41% | –
CC(C)c1cc2c(O)nc(CSCC(=O)O)nc2s1 | -4.64% | 6.67% | 7.73% | 3.74% | 3.93% | -2.99% | 70.5% and 64.5% and 63.5% | 1.31% | 4.23% | 10.3% | -9.79% | 32% and 29.1%
Cc1cc(N2CCN(CC(=O)N(C)C)CC2)nc(-c2ccncc2)n1 | -6.79% | 23.7% | -6.29% | -5.92% | 11% | -11.8% | 35.2% and 34.4% and 30.2% | 5.2% | 20.2% | 28.6% | -6.26% | 18.5% and 14.6%
c1ccc2sc(N3CCOC(Cn4cccn4)C3)nc2c1 (configuration not stated) | -6.09% | 13.5% | -6.61% | 25.1% | 4.25% | -6.41% | 38.1% and 31.4% and 25.9% | 17.4% | 8.37% | 25.9% | -17.7% | 10.8% and 13.7%
Cc1cnc2c(c1NCc1ccncc1)c(=O)n(C)c(=O)n2C | -2.14% | 0% | 5.25% | -12.3% | -5.68% | -11.4% | 17.6% | 29.2% | 4.3% | 10% | -2.51% | –
